{"source": "PubChem BioAssay AID463173", "about": "(ICCB-Longwood Screening Facility, Harvard Medical School, 2010)", "note": "“And” between values parts separate entries of the source, which are not always exact repeats. Identical values can stand only once. In all, about 52,000 compounds went through this assay and about 4,300 (8.3%) were called active. Cut-off read from the data, not from the text of the source: active = survival mostly below about 52% (no sharp cut-off); inactive = mostly above about 56%. Many of the other results were omitted from the sample, so actives are more common in it than they were. The source holds several records for some structures; these can differ, active in one and inactive in another."}
{"system": "DeltatarO mutant", "assay": "growth inhibition of S. aureus wild type versus tarO mutant, primary screen, teichoic acid synthesis inhibitors, RN4220, OD600 (AID 463173)", "conditions": "OD600, 18 h, stronger effect = lower value, screened at 18.75 µg/mL (by protocol)"}
{"smiles": "CC1CCC(N2CC(=O)N(C3CCCC3)C(c3ccc(Cl)cc3)C2=O)CC1", "note": "(configuration not stated)", "survival": "79% (inactive)"}
{"smiles": "O=C(OCc1ccccc1)Sc1nnc(-c2ccccc2Cl)o1", "survival": "90% (inactive)"}
{"smiles": "COCCN1C(=O)C(=O)/C(=C(/O)c2ccccc2)C1c1ccccc1", "note": "(configuration not stated)", "survival": "102% (inactive)"}
{"smiles": "CCc1nn2c(=O)cc(COC(=O)Cc3ccccc3)nc2s1", "survival": "72% (inactive)"}
{"smiles": "CC(C)CN(c1ccccc1)S(=O)(=O)c1nnc(NC(=O)C2CCCCC2)s1", "survival": "51% (inactive)"}
{"smiles": "CCN(Cc1nc(-c2cccc(C)c2)no1)S(=O)(=O)c1ccc(C)cc1", "survival": "43% (active)"}
{"smiles": "CCOc1ccc(NC(=O)C2CCCN(c3nn4cc(-c5ccc(OC)cc5)nc4s3)C2)cc1", "note": "(configuration not stated)", "survival": "113% (inactive)"}
{"smiles": "CCOC(=O)CCNC(=O)N1CCN(S(=O)(=O)c2ccc3c(ccn3C)c2)CC1", "survival": "89% (inactive)"}
{"smiles": "COc1ccccc1-c1cc(C(=O)Nc2cc(Cl)ccc2O)no1", "survival": "52% (inactive)"}
{"smiles": "Cc1ccc(-c2n[nH]c3c2C(c2cccs2)N(c2ccc(Cl)cc2)C3=O)cc1", "note": "(configuration not stated)", "survival": "62% (inactive)"}
{"smiles": "O=C1CC(c2ccccc2)Cc2[nH]c(=O)c(C(=O)Nc3ccc(F)cc3)cc21", "note": "(configuration not stated)", "survival": "101% (inactive)"}
{"smiles": "Cc1ccc(-c2nn(CC(=O)Nc3cccc(C(F)(F)F)c3)c(=O)c3ccccc23)cc1", "survival": "31% (active)"}
{"smiles": "CCOc1cc(-c2ccc(OC(=O)c3ccc(OC)cc3)c(OC)c2)cc(=O)c2c(C)oc(C)c12", "survival": "41% (active)"}
{"smiles": "CCCSc1oc(-c2ccco2)nc1S(=O)(=O)c1ccc(Cl)cc1", "survival": "51% (inactive)"}
{"smiles": "Cc1cccc(NC(=O)CSc2nc(C)c(Cc3ccccc3)c(=O)[nH]2)c1", "survival": "18% (active)"}
{"smiles": "CCOC(=O)c1[nH]c(C)c(CCC(=O)Nc2ccc(C(C)=O)cc2)c1C", "survival": "72% (inactive)"}
{"smiles": "CC1CCN(c2nc3c(-c4cccc(Br)c4)nnn3c3ccccc23)CC1", "survival": "104% (inactive)"}
{"smiles": "Cc1ccc(Cl)cc1N1CCN(C(=O)c2ccc(CS(=O)(=O)c3ccccc3C)o2)CC1", "survival": "50% (inactive)"}
{"smiles": "COc1ccc(CCNC(=O)c2ccc3c(c2)CCN3S(=O)(=O)c2ccccc2)cc1OC", "survival": "88% (inactive)"}
{"smiles": "O=C(NCc1ccc(Cl)cc1)c1cc2ccc3cccnc3c2[nH]1", "survival": "58% (inactive)"}
{"smiles": "COc1cccc(-n2c(=O)c3sc4ccccc4c3n(CC(=O)NC3CCCCC3)c2=O)c1", "survival": "126% (inactive)"}
{"smiles": "CC(=O)c1ccc(NC(=O)CSc2nc(=O)n(Cc3ccccn3)c3c2CCC3)cc1", "survival": "67% (inactive)"}
{"smiles": "CCc1ccc(CN(Cc2ccco2)c2cnc(S(C)(=O)=O)nc2C(=O)Nc2cccc(C)c2)cc1", "survival": "46% (inactive)"}
{"smiles": "Cc1ccc(Cl)cc1-n1nnc(-c2nsc(NC(=O)c3ccccc3Cl)n2)c1C", "survival": "6% (active)"}
{"smiles": "O=C(CNC(=O)c1ccc(Cl)cc1)OCc1cc(=O)n2nc(C3CC3)sc2n1", "survival": "67% (inactive)"}
{"smiles": "Cc1ccc(NC(=O)Cc2csc(C)n2)c(C)c1", "survival": "40% (active)"}
{"smiles": "Cc1cccc(NC(=O)Cn2nnc(C(=O)Nc3ccc(F)c(Cl)c3)c2N)c1", "survival": "101% (inactive)"}
{"smiles": "Cc1ccccc1Cn1c(CN2CCC(C(=O)NCCN(C)C)CC2)cc2ccccc21", "survival": "112% (inactive)"}
{"smiles": "CC(=O)Nc1nonc1-c1nnc(SCc2ccccc2)n1C", "survival": "44% (inactive)"}
{"smiles": "COCCN1C(=O)N(c2cccc(OC)c2)C(=O)C1CC(=O)Nc1ccccc1", "note": "(configuration not stated)", "survival": "139% (inactive)"}
{"smiles": "COc1cc(OC)c(NC(=O)C(C)n2c(=O)cc(-c3ccccc3)c3c(C)nn(C)c32)cc1Cl", "note": "(configuration not stated)", "survival": "83% (inactive)"}
{"smiles": "COc1cc(NC(=O)c2noc3c2CC(C(C)(C)C)CC3)cc(OC)c1OC", "note": "(configuration not stated)", "survival": "40% (active)"}
{"smiles": "COc1ccc(-c2noc(CSc3nc4ccc(C)cc4[nH]3)n2)cc1", "survival": "39% (active)"}
{"smiles": "CCCCOC(=O)c1ccc(NC(=O)c2ccc3c(c2)CCCN3S(C)(=O)=O)cc1", "survival": "96% (inactive)"}
{"smiles": "COc1cccc(CNC(=O)CN2C(=O)COc3ccc(S(=O)(=O)Nc4ccccc4)cc32)c1", "survival": "77% (inactive)"}
{"smiles": "Cc1ccc(C)c(NC(=O)CCc2nc(-c3ccc(C(C)(C)C)cc3)no2)c1", "survival": "69% (inactive)"}
{"smiles": "Cn1c(=O)sc2cc(NS(=O)(=O)c3ccc(C(C)(C)C)cc3)ccc21", "survival": "92% (inactive)"}
{"smiles": "COC(=O)c1ccc(C(=O)OC)c(NC(=O)c2c(-c3ccccc3)c(-c3ccccc3)nn(C)c2=O)c1", "survival": "60% (inactive)"}
{"smiles": "CCOC(=O)C(C)Sc1nc(-c2ccccc2)ccc1C#N", "note": "(configuration not stated)", "survival": "82% (inactive) and -1% (active)"}
{"smiles": "CCOc1ccc(-c2nc(Cn3ccn4nc(-c5ccc(OCC)c(Cl)c5)cc4c3=O)c(C)o2)cc1", "survival": "96% (inactive)"}
{"smiles": "Cc1cc(Nc2ccccc2C)c2cccc(C)c2n1", "survival": "62% (inactive)"}
{"smiles": "CCCc1ccc(OCc2ccc(C(=O)Nc3ccccc3C(=O)OC)o2)cc1", "survival": "-2% (active)"}
{"smiles": "COC(=O)c1ccc([C@@H]2Nc3c(OC)ccc(C)c3[C@@H]3C=CC[C@@H]32)cc1", "survival": "49% (inactive)"}
{"smiles": "Clc1cccc(-c2nnc(CN3CCN(c4ccccn4)CC3)o2)c1", "survival": "82% (inactive)"}
{"smiles": "O=C1CCN(C(=O)/C=C/c2ccccc2)c2ccccc21", "survival": "88% (inactive)"}
{"smiles": "CC(=O)Nc1ccc(NC(=O)C(c2ccccc2)N2Cc3ccccc3C2=O)cc1", "note": "(configuration not stated)", "survival": "119% (inactive)"}
{"smiles": "O=C(NCc1ccccc1Cl)c1ccc2c(c1)NC(=O)C(CS(=O)(=O)Cc1ccc(F)cc1Cl)N2", "note": "(configuration not stated)", "survival": "81% (inactive)"}
{"smiles": "Cc1nc(CC(=O)Nc2cccc(C)c2C)cs1", "survival": "39% (active)"}
{"smiles": "COc1cccc(OCc2nc3ccccc3n2CCOc2cccc(C)c2)c1", "survival": "44% (active)"}
{"smiles": "CN(C)C(=O)COc1ccc(S(=O)(=O)c2ccc(OCC(=O)N(C)C)cc2)cc1", "survival": "109% (inactive)"}
{"smiles": "CC(C)Cc1nn2c(=O)cc(COC(=O)c3ccccc3NC(=O)C3CCCCC3)nc2s1", "survival": "81% (inactive)"}
{"smiles": "Cc1ccc2c(CNCc3cccc(Cl)c3)c(C(=O)O)n(Cc3ccc(F)cc3Cl)c2c1", "survival": "70% (inactive)"}
{"smiles": "CCCn1c(SCc2nc(-c3ccc(OC)cc3OC)no2)nnc1-c1ccc(Cl)cc1", "survival": "53% (inactive)"}
{"smiles": "COCCN(CCOC)C(=O)c1cc2c(=O)n3ccccc3nc2n1C", "survival": "51% (inactive)"}
{"smiles": "COc1ccccc1N1CCN(C(=O)c2cc3c(=O)n(Cc4ccco4)ccc3nc2C)CC1", "survival": "80% (inactive)"}
{"smiles": "CCN(c1ccccc1C)S(=O)(=O)c1nnc(NC(=O)c2ccco2)s1", "survival": "41% (active)"}
{"smiles": "COc1cc(OC)c(Nc2nc3ccccc3nc2-n2nc(C)cc2C)cc1Cl", "survival": "97% (inactive)"}
{"smiles": "Cc1ccc(/C=C/c2nc3ccccc3[nH]2)cc1", "survival": "67% (inactive)"}
{"smiles": "CN1CCN(c2nc3c(S(=O)(=O)c4ccccc4)nnn3c3ccsc23)CC1", "survival": "86% (inactive)"}
{"smiles": "COc1ccccc1NC(=O)C1=C(C)Nc2nc3ccccc3n2C1c1cccc(OC)c1OC", "note": "(configuration not stated)", "survival": "70% (inactive)"}
{"smiles": "COc1ccc(C(=O)N/N=C2/SCC(=O)N2C)c(OC)c1", "survival": "69% (inactive)"}
{"smiles": "CN1CCN(CC(=O)NCCc2ccc(F)cc2)CC1", "survival": "83% (inactive)"}
{"smiles": "CCN(CC)S(=O)(=O)c1ccc2oc(C(=O)NCc3ccccc3OC)c(C)c2c1", "survival": "71% (inactive)"}
{"smiles": "COc1cccc(Nc2sc(C(=O)c3ccc(F)cc3)c(N)c2C(=O)NCc2ccc(C)cc2)c1", "survival": "91% (inactive)"}
{"smiles": "COc1cc(-c2nc3cnccn3c2Nc2ccc(C(C)C)cc2)ccc1O", "survival": "66% (inactive)"}
{"smiles": "CCN(CC)C(=O)c1c(NC(=O)c2ccccc2F)sc2c1CCC(C(C)(C)C)C2", "note": "(configuration not stated)", "survival": "-8% (active)"}
{"smiles": "O=C(COCc1cc(-c2ccc3c(c2)OCO3)on1)NCc1ccccc1Cl", "survival": "70% (inactive)"}
{"smiles": "N#Cc1cccc(NC(=O)CCNS(=O)(=O)c2ccc3c(c2)CCN3C(=O)C2CC2)c1", "survival": "82% (inactive)"}
{"smiles": "COc1ccc(NC(=O)CSc2nc3ccccc3n2CC(=O)NCc2ccc(F)cc2)cc1", "survival": "-5% (active)"}
{"smiles": "CCCSc1oc(-c2cccs2)nc1S(=O)(=O)c1ccc(C)cc1", "survival": "41% (inactive)"}
{"smiles": "COc1ccccc1Nc1nn2c(=O)c3ccc(C(=O)N4CCC(C)CC4)cc3nc2s1", "survival": "52% (active)"}
{"smiles": "COc1ccc(C)cc1NC(=O)N1CCC(CN2CCC(C)CC2)CC1", "survival": "91% (inactive)"}
{"smiles": "Cc1ccc(NC(=O)C2CCCN2S(=O)(=O)c2ccc3c(c2)n(C)c(=O)c(=O)n3C)cc1", "note": "(configuration not stated)", "survival": "87% (inactive)"}
{"smiles": "CCN1C(=C(C#N)C#N)C=Cc2cc(C)ccc21", "survival": "70% (inactive)"}
{"smiles": "COC(=O)c1scc(-c2ccc(C)cc2)c1S(=O)(=O)Nc1cc(C)ccc1OC", "survival": "75% (inactive)"}
{"smiles": "CCC(=O)Oc1c(Sc2ccc(Cl)cc2)c(C)nn1-c1ccccc1", "survival": "13% (active)"}
{"smiles": "CCc1cccc(NC(=O)C(Cc2ccccc2)n2cccc2)c1", "note": "(configuration not stated)", "survival": "18% (active)"}
{"smiles": "CCc1nnc2c3ccccc3nc(Nc3ccccc3OC)n12", "survival": "57% (inactive)"}
{"smiles": "Cc1cc(S(=O)(=O)Nc2cc3c(cc2N2CCOCC2)n(C)c(=O)c(=O)n3C)ccc1F", "survival": "72% (inactive)"}
{"smiles": "Cc1ccc2c(=O)cc(C(=O)Nc3nc4ccc(Cl)cc4s3)oc2c1C", "survival": "39% (active)"}
{"smiles": "COc1ccc(NC(=O)C2CCC(CNS(=O)(=O)c3ccc(Br)s3)CC2)c(OC)c1", "note": "(configuration not stated)", "survival": "74% (inactive)"}
{"smiles": "COc1ccc(CCNC(=O)CSC2=Nc3ccccc3C3=NC(CCC(=O)NCc4ccccc4)C(=O)N23)cc1OC", "note": "(configuration not stated)", "survival": "107% (inactive)"}
{"smiles": "O=C(Nc1ccc(F)cc1)c1ccc(CN2CC(=O)N3CCCCC3C2=O)cc1", "note": "(configuration not stated)", "survival": "-4% (active)"}
{"smiles": "O=C(CSCc1ccccc1Cl)N/N=C/c1ccco1", "survival": "101% (inactive)"}
{"smiles": "Cc1ccc(OCc2nc(-c3ccc(C(=O)N4CCN(c5ccc(Cl)cc5)CC4)cc3)oc2C)cc1", "survival": "76% (inactive)"}
{"smiles": "CN(C)c1ccc(CNC(=O)c2ccc(NC(=O)c3nsc4ccccc34)cc2)cc1", "survival": "84% (inactive)"}
{"smiles": "CCCNC(=O)c1ccc(Cn2c(=O)c3cccn3c3cccnc32)cc1", "survival": "52% (inactive)"}
{"smiles": "COc1ccc2[nH]c(=O)c(CN(CCO)S(=O)(=O)c3ccc(Cl)c(C(F)(F)F)c3)cc2c1", "survival": "98% (inactive)"}
{"smiles": "O=C(NC1CCCCC1)c1ccc(CSc2nc3cccnc3n2Cc2ccccc2F)cc1", "survival": "93% (inactive)"}
{"smiles": "COc1ccc2nc(NC(=O)c3nc(SCc4ccc(F)cc4)ncc3Cl)sc2c1", "survival": "53% (inactive)"}
{"smiles": "CCOc1ccc(OCC)c(NC(=O)c2cc3ccccn3n2)c1", "survival": "87% (inactive)"}
{"smiles": "CCOc1ccc(CNCCCSc2nnnn2C)cc1OC", "survival": "74% (inactive)"}
